# Screens as filed in PubChem.
# Sampled rows, rich in hits. Any-hit rate of the full collection: about 3.2%.
# MEKK2 mut-MEK5: signal of MEK5 binding to mutant human MEKK2 PB1 domain. bead flow cytometry, Alexa488-MEK5 binding to MEKK2 mutant. percent response, % at 10 µM. actives 0.35% (n = 290,000). AID 1530; in the data active = percent response above about 24%, passing the limit was not always enough
# MEKK3 PB1 HTS: modulators (inhibitors or enhancers) of MEK5 binding to human MEKK3 PB1 domain; Q99759; bead-based flow cytometry, Alexa488-MEK5 binding to MEKK3; actives lie on both sides; 0 = blocked by unlabeled MEK5, 100 = vehicle; binding response (% of control), % at 10 µM; actives 1.4% (n = 290,000);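 active = binding response more than 3 SD above or below the average of its plate-row segment, actives on both sides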;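 also: Alexa488 bead fluorescence after subtracting the streptavidin-only scavenger bead signal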
# SKN-1 inh: C. elegans SKN-1 inhibition. inhibition, % at 21.8 µM. AID 624304. actives 0.49% (n = 360,000). C. elegans VP596 Pgst-4::GFP/RFP ratio, acrylamide-induced, 24 h;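 active = interference check ratio from 0.5 to 1.5 plus GFP to RFP signal ratio inhibition reaching or exceeding a fixed threshold, cut at about 30% in these data, passing the limit was not always enough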
# MEKK2 WT-MEK5: raises or lowers MEK5 binding to wildtype human MEKK2 PB1 domain; bead flow cytometry, Alexa488-MEK5 binding to MEKK2 WT; actives lie on both sides; binding response (% of control), % at 10 µM; actives 1.1% (n = 290,000); in the data active = binding response below about 67% or above about 130%
# CendR NRP1 mod: NRP-1/CendR interaction modulation; O14786; FAM-RPARPAR peptide binding to NRP-1, fluorescence polarization; inhibition, % at 25 µM; actives 0.85% (n = 360,000); AID 602438;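 active = inhibition or corrected inhibition above about 18%, plus a signal ratio from 0.5 to 1.5, limit read from the data, passing the limit was not always enough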
# * marks the source's active call; other numbers are inactive results; . = no result shown; [ ] = remark or other dose.
SMILES,MEKK2 mut-MEK5,MEKK3 PB1 HTS,SKN-1 inh,MEKK2 WT-MEK5,CendR NRP1 mod
NCCNc1cc(N2CCCC2)ccc1[N+](=O)[O-],-1,101,9,105,3
Cc1ccccc1N1CCN(C2CCCN(C(=O)CCN3CCCCO3)C2)CC1 (stereo not drawn),-6,97,-8,99,26*
Cc1ccc(C(=O)Nc2nc(-c3ccc(F)cc3)cs2)o1,-2,97,36*,105,12
Cc1nc(SCc2ccccc2)c2ccsc2n1,-1,104,5,98,-8
O=C(CN(Cc1ccco1)C(=O)CNS(=O)(=O)c1ccc(Cl)cc1)NCC1CCCO1 (stereo not drawn),23,122,-10,111,9
CC(C)C1COC(c2cccc3ccccc23)=N1 (stereo not drawn),-3,105,37*,96,8
CCCCN(C=O)c1c(CC)nc2ccc(C(=O)NCCCn3ccnc3)cn12,.,.,-1,.,1
Cc1cc(NS(=O)(=O)c2ccc(NC(=O)CCCC(=O)O)cc2)nc(C)n1,8,108,1,109,45*
COc1ccc(-c2nc3ccc(Br)cn3c2CC(C)(C)C)cc1OC,.,.,-4,.,2
CC[C@@]1(C(=O)OC)N[C@H](CN(C)C(=O)COC)[C@@H]2C(=O)N(Cc3ccccc3)C(=O)[C@@H]21,.,.,2,.,-8
COc1ccc(/C=C(/NC(=O)c2ccccc2)C(=O)N2CCOCC2)cc1OC,3,98,6,97,10
COc1ccccc1OCc1cc(-c2ccccc2)no1,-2,107,12,101,16
Cc1cc(C)n2c(SCC(=O)Nc3cccc(S(N)(=O)=O)c3)nnc2n1,.,.,10,.,24*
O=c1ccc(-c2ccccc2)nn1Cc1ccccc1,6,105,32,109,-1
COC(=O)Cn1c(CN2CCN(C(=O)c3ccco3)CC2)nc2c1c(=O)n(C)c(=O)n2C,-8,94,-3,95,8
CCc1ccccc1NC(=O)NNC(=O)c1ccc2ccccc2c1O,6,100,9,107,3
CCOC(=O)c1c(-c2ccccc2)oc2ccc(OCC(O)CN(C)C)cc12 (stereo not drawn),25*,107,14,162*,4
COc1ccc(C(c2nnnn2C(C)C)N2CCN(C(=O)c3ccco3)CC2)cc1 (stereo not drawn),-20,53*[inhibitor],-5,46*[inhibitor],-4
Cc1nc2nc(SCC(=O)NCCCN3CCCCCC3)nn2c(C)c1Cc1ccccc1,34*,110,6,190*,16
COC/C=C/C1=CC2=CC(=O)C(C)(OC(=O)c3cnc4ccccc4n3)C(=O)C2=CN1Cc1ccco1 (stereo not drawn),0,97,13,99,30*
COC(=O)CN1C(=S)N(c2ccc(OC)cc2)C(=O)/C1=C/c1ccc(N2CCOCC2)cc1,-16,82,37*,70,-153
O=C(NCc1cc([N+](=O)[O-])ccc1O)c1cccnc1Sc1ccccc1Cl,4,103,6,103,-7
Cc1ccccc1-n1c(CSC(=N)N)nc2ccccc2c1=O,1,102,16,106,-14
COc1ccc(C(=O)N2CCC(C)(C(=O)NS(=O)(=O)C3CC3)C2)cc1F (stereo not drawn),.,.,-3,.,22*
CCC(=O)Nc1cccc(C(=O)/C=C/c2cccs2)c1,-1,115,-6,99,27*
SMILES,MEKK2 mut-MEK5,MEKK3 PB1 HTS,SKN-1 inh,MEKK2 WT-MEK5,CendR NRP1 mod
CCN1CCN(CC2CC3C=CC2C3)CC1 (stereo not drawn),13,105,-7,125,31*
Cn1c(OCc2cccnc2)nc2c1c(=O)n(Cc1ccccc1)c(=O)n2C,-6,93,23,99,9
CN(C)CCCN(C(=O)c1ccc(S(=O)(=O)N(C)C)cc1)c1nc2ccc(F)cc2s1,13,102,-6,112,3
COc1ccccc1N1CCN(C(=O)C2c3ccccc3Oc3ccccc32)CC1,7,105,4,101,25*
C=C1CCN([C@@H](CC(C)C)C(=O)NCc2ccccc2)S(=O)(=O)c2ccccc21,2,103,16,105,27*
Cn1c(=O)c2c(SCC(=O)N3CCCC3)nc(CC(C)(C)C)nc2n(C)c1=O,5,102,13,105,-5
